# PubChem BioAssay (NCI)
# About 79,000 compounds went through this panel and 15% of them were active in at least one assay; those are over-represented in the sample as a whole. Unmarked numbers belong to inactive results. Activity calls are given as the source filed them. No stated cut-off is given here; in the data, active means growth inhibition above about 70%; inactive means the rest.
# Assays:
# [1] = NCI Yeast Anticancer Drug Screen. Data for the rad50 strain (AID 155);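 further: 0% = growth of vehicle-only cultures of the same strain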; settings: S. cerevisiae rad50 strain growth inhibition, active compounds read high
# Procedure, shortened: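 Readout: growth inhibition relative to vehicle-treated cultures. Compound exposure was carried out in a genetically defined yeast strain deficient in DNA damage repair.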
# [2] = NCI Yeast Anticancer Drug Screen. Data for the mec2-1 strain (AID 157); settings: S. cerevisiae mec2-1 strain, active compounds read high
# Procedure, shortened: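 Each compound was tested on mec2-1 yeast, a strain altered in DNA damage repair or cell cycle control. Growth inhibition is reported relative to vehicle.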
# [3] = NCI Yeast Anticancer Drug Screen. Data for the sgs1 mgt1 strain (AID 161);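 further: 0% = growth of cultures given vehicle only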; settings: S. cerevisiae sgs1 mgt1 strain, active compounds read high
# Procedure, shortened: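 Read-out: growth inhibition vs vehicle controls. Cells: mutant yeast strain deficient in DNA damage repair.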
# [4] = NCI Yeast Anticancer Drug Screen. Data for the cln2 rad14 strain (AID 165);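 further: 0% = growth equal to vehicle treated cultures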; settings: S. cerevisiae cln2 rad14 strain, active compounds read high
# Procedure, shortened: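 Test compounds were added to cln2 rad14 yeast cultures; inhibition of growth was then determined by comparison with vehicle treatment.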
# [5] = NCI Yeast Anticancer Drug Screen. Data for the bub3 strain (AID 167); settings: S. cerevisiae bub3 mutant strain, active compounds read high
# Procedure, shortened: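 Readout: yeast growth inhibition, expressed relative to vehicle-only wells. The test organism is a mutant strain from a panel with lesions in DNA repair or checkpoint genes.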
# [6] = NCI Yeast Anticancer Drug Screen. Data for the mlh1 rad18 strain (AID 175); settings: S. cerevisiae mlh1 rad18 strain growth inhibition, active compounds read high
# Procedure, shortened: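 Inhibition values reflect reduced growth of mutant yeast versus vehicle-treated controls following compound exposure; the mutations affect DNA damage repair.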
# [7] = at 5.0 µM (retest, dose inferred, filed as 0.5)
# [8] = at 50.0 µM (retest, dose inferred, filed as 5.0)
Compound,"growth inhibition [1, 7]","growth inhibition [1, 8]",growth inhibition ([1]; at 50.0 µM),"growth inhibition [2, 7]","growth inhibition [2, 8]",growth inhibition ([2]; at 50.0 µM),"growth inhibition [3, 7]","growth inhibition [3, 8]",growth inhibition ([3]; at 50.0 µM),"growth inhibition [4, 7]","growth inhibition [4, 8]",growth inhibition ([4]; at 50.0 µM),"growth inhibition [5, 7]","growth inhibition [5, 8]",growth inhibition ([5]; at 50.0 µM),"growth inhibition [6, 7]","growth inhibition [6, 8]",growth inhibition ([6]; at 50.0 µM)
CCCCCOC(=O)C(C)SC#N (stereo not given),12%,45%,42.2%,-13%,54%,47.9%,4%,80% (active),66.7%,6%,29%,92.3% (active),9%,52%,54.9%,19%,44%,73.8% (active)
CCN1CCC(O)(/C=C/c2ccccc2C)C(C(=O)/C=C/c2ccccc2C)C1 (stereo not given),8%,84% (active),94.4% (active),-2%,74% (active),98.2% (active),3%,83% (active),99.4% (active),-2%,54%,92.2% (active),8%,83% (active),98.5% (active),4%,93% (active),99.5% (active)
NC(N)=Nc1ccc(N=C(N)N)cc1,3%,2%,92% (active),1%,-2%,99.7% (active),-1%,-3%,17.1%,1%,1%,60.8%,3%,3%,99.2% (active),2%,2%,45.5%
CCOC(=O)C1CCC(=O)O1 (stereo not given),-4%,43%,-14%,3%,87% (active),7.85%,4%,78% (active),2.4%,-23%,36%,16.6%,2%,93% (active),10.8%,-1%,95% (active),-1.15%
CC(=O)OC(C)C1C2=C(C(=O)CC1(C)O)C(=O)c1c(ccc(-c3ccc4c(c3O)C(=O)C3=C(C4=O)C(C(C)OC(C)=O)C(C)(O)CC3=O)c1O)C2=O (stereo not given),21%,94% (active),72.8% (active),10%,95% (active),79.6% (active),44%,86% (active),76.5% (active),12%,67%,70.8% (active),13%,85% (active),70.7% (active),28%,94% (active),76.7% (active)
CN(C)CCC[Si]1(C)c2ccccc2CCc2ccccc21,-6%,16%,82.8% (active),-5%,15%,40%,-5%,17%,57.4%,-2%,-5%,19.9%,-8%,6%,71.3% (active),-3%,26%,78.8% (active)
O=[N+]([O-])C1CCC(C2=CSC3CCCCC3N2)CC1 (stereo not given),12%,7%,34.6%,-16%,44%,57.5%,-9%,23%,38.8%,23%,31%,11.4%,0%,52%,67.8%,-1%,60%,18%
ONC1=Nc2ccccc2OCc2cc(Br)c(Br)cc2COc2ccccc2N=C1NO,22%,96% (active),88% (active),19%,98% (active),91.1% (active),18%,89% (active),91.5% (active),-1%,81% (active),89.4% (active),13%,91% (active),90.9% (active),31%,97% (active),87.9% (active)
N#CC1=C(N)OC(/C=C/c2ccccc2)=C(C#N)C1c1ccccc1 (stereo not given),33%,81% (active),90.2% (active),25%,81% (active),76.3% (active),30%,91% (active),93.6% (active),33%,86% (active),101% (active),23%,81% (active),75% (active),19%,86% (active),88.3% (active)
CCCCCCCCCCC[N+](C)(C)CCCCCC[N+](C)(C)CCCCCCCCCCC,92% (active),98% (active),88.6% (active),97% (active),99% (active),91% (active),99% (active),99% (active),90.9% (active),96% (active),99% (active),90.3% (active),99% (active),100% (active),88.4% (active),97% (active),99% (active),90.2% (active)
NNC(=O)c1ccc(N)cc1O,-1%,-5%,-13.6%,-3%,-1%,-13.8%,-2%,-3%,-29.2%,-2%,-11%,75.1% (active),-1%,-1%,-3.65%,0%,-4%,1.8%
CCCCCCCCCCCCCCCc1nc(SCC(=O)O)n[nH]1,2%,58%,54.8%,0%,52%,55.9%,18%,54%,74.2% (active),3%,40%,80.5% (active),-1%,67%,37.1%,9%,71% (active),89.5% (active)
Nc1ccc2c(c1)[nH]c(=O)c1ccc(Cl)cc12,-63%,94% (active),98.2% (active),-32%,82% (active),90.5% (active),-32%,83% (active),93.1% (active),-30%,85% (active),92.5% (active),-52%,91% (active),78.9% (active),-56%,93% (active),97% (active)
CC(C)(C)c1ccc(-c2nnc(SCc3ccc(Cl)cc3)n2-c2cccc(C(F)(F)F)c2)cc1,-14%,-34%,52.6%,-20%,-26%,5.9%,-13%,-30%,-3.2%,9%,-14%,-20.9%,7%,-9%,14.4%,-28%,-29%,-19.6%
CCCCCOCC(=O)OC,-1%,13%,-1.9%,0%,5%,-11.6%,-1%,5%,-16.2%,2%,0%,44.2%,0%,7%,-1.3%,2%,7%,-15.1%
CC(c1ccccc1C(=O)O)c1cccc2ccccc12 (stereo not given),4%,89% (active),87.3% (active),-3%,91% (active),92.3% (active),6%,90% (active),83.3% (active),6%,98% (active),97.5% (active),-7%,88% (active),91.5% (active),-12%,92% (active),92.8% (active)
O=C(/C=C(/Nc1ccccc1)C(=O)c1ccccc1)c1ccccc1,3%,77% (active),30.6%,9%,96% (active),37.2%,8%,90% (active),68.8%,0%,39%,-5.1%,13%,33%,74% (active),6%,91% (active),37.7%
C=CCNC(=O)NC(=O)CSC1=NNC2(C(=O)N1)c1ccccc1-c1ccccc12,-4%,74% (active),85.2% (active),-21%,65%,78.7% (active),-11%,85% (active),87.1% (active),2%,82% (active),85.7% (active),-16%,91% (active),86.5% (active),-6%,88% (active),86.7% (active)
CCSC(=S)NC(=O)c1ccccc1,-6%,27%,60.2%,1%,20%,21.4%,-2%,30%,76.5% (active),-12%,28%,38.1%,-7%,44%,17.2%,-3%,32%,36.9%
C=C1C[C@H](O)[C@H]2C(C[Se]c3ccccc3)C(=O)O[C@@H]2[C@H]2[C@H](C)C(O)C[C@@H]12 (stereo not given in full),2%,35%,43.6%,2%,-7%,20.6%,9%,61%,17.2%,-2%,8%,-32.1%,-5%,21%,21.8%,0%,32%,86.5% (active)
